Structures can show the parent of a compound that is named as a salt.

Assay [1] relates to Neuro-2a. Put plainly: neurite formation score, plate-normalized to DMSO control mean 5.04 (score (0-8 scale)); higher = more or longer neurites. The following applies: 1 µM. On the procedure:
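Neuro-2a mouse neuroblastoma cells in PLL-coated 96-well plates were pre-treated for 1 h in DMEM(+) with each kinase inhibitor at 1 µM, then switched to serum-free DMEM(-) with inhibitor to induce neurite outgrowth and fixed about 2-3 h later. Three blinded observers scored neurite formation from 0 (no neurites) to 8 (long neurites on almost all cells).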

Assay [2] deals with Neuro-2a. The description is as above. The following applies: 0.1 µM. On the procedure: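 Neuro-2a mouse neuroblastoma cells in PLL-coated 96-well plates were pre-treated for 1 h in DMEM(+) with each kinase inhibitor at 0.1 µM, then switched to serum-free DMEM(-) with inhibitor to induce neurite outgrowth and fixed about 2-3 h later. Three blinded observers scored neurite formation from 0 (no neurites) to 8 (long neurites on almost all cells).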

For the compound `COc1cc(Nc2c(C#N)cnc3cc(OCCCN4CCN(C)CC4)c(OC)cc23)c(Cl)cc1Cl` [Bosutinib (SKI-606)], the neurite formation score in the assay with Neuro-2a [1] came out at 4.57; in the assay with Neuro-2a [2], 2.71.
As to `O=c1c(-c2ccc(O)cc2)coc2cc(O)cc(O)c12` [Genistein], the figures for the neurite formation score in the assay with Neuro-2a [1] and in the assay with Neuro-2a [2] were 4.57 and 3.38, respectively.
On the same counts, the results for `CCN(CC)CCNC(=O)c1c(C)[nH]c(/C=C2\C(=O)Nc3ccc(F)cc32)c1C` [Sunitinib malate] are 5.57 and 5.21.
On to `CN(C)C(=O)c1cc2cnc(Nc3ccc(N4CCNCC4)cn3)nc2n1C1CCCC1`, for which the neurite formation score in the assay with Neuro-2a [1] came out at 4.96; in the assay on Neuro-2a [2], 4.58.
For the compound `CCCCOc1c(C(=O)c2c(F)cc(C)cc2F)c[nH]c2nncc1-2`, the neurite formation score in the assay on Neuro-2a [1] is 5.29; in the assay on Neuro-2a [2] it was 4.92.
For `O=C1NCCCc2c1oc1ccc(O)cc21` the same measures were 5.29 and 4.58.
For `Nc1cc(N)c(N)cc1N` [FAK Inhibitor 14] the same measures were 4.54 and 4.08.
On the same counts, the results for `CC(C)N(CCC(=O)c1ccc2ccccc2c1)Cc1ccccc1` are 5.02 and 4.92.
Turning to `CCNC(=O)Nc1ccc(-c2nc3c(c(N4CCOC[C@@H]4C)n2)CCN(C2COC2)C3)cc1`, the neurite formation score in the assay on Neuro-2a [1] was determined as 4.24; in the assay on Neuro-2a [2], 3.71.
On the same counts, the results for `CC(C)(CCCCCC(O)CCCCCC(C)(C)C(=O)O)C(=O)O` are 0.138 and 0.0903.
For `COc1cc(N2CCC(N3CCN(C)CC3)CC2)ccc1Nc1ncnc(Nc2ccccc2S(=O)(=O)C(C)C)n1` the same measures were 5.24 and 4.38.
For `CCN(CC)CCCC(C)Nc1nc(C)cc(Nc2ccc3nc(C)cc(N)c3c2)n1` (configuration not stated) the same measures were 4.91 and 5.38.
In the case of `CN1CCN(c2nc(C3=C(c4c[nH]c5ccccc45)C(=O)NC3=O)c3ccccc3n2)CC1` [Sotrastaurin (AEB071)], the neurite formation score came out at 5.96 with Neuro-2a [1] and 4.92 in the assay on Neuro-2a [2].
On the same counts, the results for `Oc1cccc(-c2nc(N3CCOCC3)c3oc4ncccc4c3n2)c1` [PI-103 Hydrochloride] are 4.69 and 5.25.
On the same counts, the results for `Nc1nc(N)c(N=O)c(OCC2CCCCC2)n1` are 4.57 and 4.71.
For `CCCCCCCCc1ccc(CCC(N)(CO)CO)cc1` [Fingolimod (FTY720)] the same measures were 3.63 and 4.25.
For `CNC(=O)c1cc(Oc2ccc(NC(=O)c3cccc(C(F)(F)F)c3)cc2)ccn1`, the neurite formation score was found to be 3.57 in the assay on Neuro-2a [1] and 5.54 in the assay on Neuro-2a [2].
On the same counts, the results for `CCN(CC)CCCC(C)Nc1ccnc2cc(Cl)ccc12` (configuration not stated) [Chloroquine diphosphate] are 4.96 and 4.58.
On the same counts, the results for `O=C1c2ccc(Nc3ccc(F)cc3F)cc2CCc2ccc(OC[C@H](O)CO)cc21` [Skepinone-L] are 5.02 and 5.25.
`Oc1ccc(-c2nc(-c3ccc(F)cc3)c(-c3ccncc3)[nH]2)cc1`: the neurite formation score with Neuro-2a [1] was 4.57; with Neuro-2a [2], 4.71.
For `N#C/C(=C\c1ccc(O)c(O)c1)C(=O)NCc1ccccc1` the same measures were 4.02 and 4.58.
For `COc1ccc(CNc2nc(N(CCO)CCO)nc3c2ncn3C(C)C)cc1` the same measures were 5.57 and 4.04.
For `O=c1c(O)c(-c2ccc(O)c(O)c2)oc2cc(O)cc(O)c12` [Quercetin] the same measures were 4.54 and 5.08.
For the compound `c1cc(-c2cnn3cc(-c4ccc(OCCN5CCCCC5)cc4)cnc23)ccn1` [Dorsomorphin 2HCl], the neurite formation score was found to be 4.96 in the assay on Neuro-2a [1] and 3.92 with Neuro-2a [2].
With `CS(=O)(=O)c1ccc(-c2cnc(N)c(C(=O)Nc3ccccc3)n2)cc1`, the neurite formation score with Neuro-2a [1] is 4.24; in the assay with Neuro-2a [2], 3.04.
On the same counts, the results for `CC1=C(C(=O)Nc2cc3cn[nH]c3cc2F)C(c2ccc(C(F)(F)F)cc2)CC(=O)N1` (configuration not stated) are 0.236 and 4.21.
On the same counts, the results for `O=C(NCc1cccc(O)c1)Nc1nc(-c2ccncc2)cs1` are 5.02 and 5.25.
For `Cc1cn(-c2cc(NC(=O)c3ccc(C)c(Nc4nccc(-c5cccnc5)n4)c3)cc(C(F)(F)F)c2)cn1` [Nilotinib monohydrochloride monohydrate] the same measures were 4.47 and 3.09.
For the compound `CC(=O)Nc1cccc(-n2c(=O)n(C3CC3)c(=O)c3c(Nc4ccc(I)cc4F)n(C)c(=O)c(C)c32)c1`, the neurite formation score in the assay with Neuro-2a [1] was 3.57; in the assay with Neuro-2a [2], 4.38.
As to `COc1cc(N2CCOCC2)ccc1Nc1ncc(F)c(Nc2ccccc2NS(C)(=O)=O)n1`, the neurite formation score with Neuro-2a [1] was found to be 4.54; with Neuro-2a [2] it was 4.75.
For `Oc1ccc(Nc2nc(-c3ccc(Cl)cc3)cs2)cc1` the same measures were 4.21 and 2.42.
Consider `COc1cc(Nc2ncc(F)c(Nc3ccc4c(n3)N(COP(=O)(O)O)C(=O)C(C)(C)O4)n2)cc(OC)c1OC` [Fostamatinib (R788)], for which the figures for the neurite formation score in the assay on Neuro-2a [1] and with Neuro-2a [2] were 4.8 and 3.76, respectively.
`NC1(C(=O)N[C@@H](CCO)c2ccc(Cl)cc2)CCN(c2ncnc3[nH]ccc23)CC1`: the neurite formation score turned out to be 5.57 in the assay on Neuro-2a [1] and 5.38 with Neuro-2a [2].
On the same counts, the results for `NC(=O)c1cnc(N[C@@H]2CCCC[C@@H]2N)nc1Nc1cccc(-n2nccn2)c1` are 4.36 and 4.92.
`CCC(=O)Nc1cccc(Oc2nc(Nc3ccc(N4CCN(C)CC4)cc3OC)ncc2Cl)c1`: the neurite formation score was determined as 5.63 with Neuro-2a [1] and 4.25 in the assay with Neuro-2a [2].
For `Cc1cc2c(F)c(Oc3ncnn4cc(OC[C@@H](C)O)c(C)c34)ccc2[nH]1`, the neurite formation score in the assay on Neuro-2a [1] came to 4.57; in the assay with Neuro-2a [2], 4.38.

Values taken from the supplement of paper PMC8047044.
